Several values for one entry are separate records, joined by “and”; a condition that tells them apart may be missing. Equal values may be shown once. Records with an inconclusive call do not appear. The source holds several records for some structures; these can differ, active in one and inactive in another. Activity calls are given as the source filed them. How the source made its calls: active means hit-call score of the fitted dose curve at least 0.9, where 1 is the maximum; inconclusive means response in the unintended direction; inactive means score below 0.9.

Sequence of Estrogen receptor (Homo sapiens) + Estrogen receptor beta (Homo sapiens) (P03372 whole entry, looked up, the tested form may be a part): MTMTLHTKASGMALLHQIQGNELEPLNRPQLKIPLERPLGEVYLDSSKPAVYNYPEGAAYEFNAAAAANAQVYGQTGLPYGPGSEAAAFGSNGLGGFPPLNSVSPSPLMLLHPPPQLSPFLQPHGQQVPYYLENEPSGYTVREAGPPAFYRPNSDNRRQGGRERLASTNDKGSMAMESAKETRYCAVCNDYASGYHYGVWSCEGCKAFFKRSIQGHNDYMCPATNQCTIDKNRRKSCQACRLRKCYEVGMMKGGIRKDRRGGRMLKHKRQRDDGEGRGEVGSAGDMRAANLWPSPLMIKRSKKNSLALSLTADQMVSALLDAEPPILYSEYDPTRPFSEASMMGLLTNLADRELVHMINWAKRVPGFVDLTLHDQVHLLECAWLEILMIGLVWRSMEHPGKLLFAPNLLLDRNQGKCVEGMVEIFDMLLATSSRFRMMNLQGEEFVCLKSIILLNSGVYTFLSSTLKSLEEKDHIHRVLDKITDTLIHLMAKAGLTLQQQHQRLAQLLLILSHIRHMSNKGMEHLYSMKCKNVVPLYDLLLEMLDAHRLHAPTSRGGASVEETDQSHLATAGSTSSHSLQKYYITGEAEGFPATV
Sequence of Estrogen receptor (Homo sapiens) + Estrogen receptor beta (Homo sapiens) (Q92731 whole entry, looked up, the tested form may be a part): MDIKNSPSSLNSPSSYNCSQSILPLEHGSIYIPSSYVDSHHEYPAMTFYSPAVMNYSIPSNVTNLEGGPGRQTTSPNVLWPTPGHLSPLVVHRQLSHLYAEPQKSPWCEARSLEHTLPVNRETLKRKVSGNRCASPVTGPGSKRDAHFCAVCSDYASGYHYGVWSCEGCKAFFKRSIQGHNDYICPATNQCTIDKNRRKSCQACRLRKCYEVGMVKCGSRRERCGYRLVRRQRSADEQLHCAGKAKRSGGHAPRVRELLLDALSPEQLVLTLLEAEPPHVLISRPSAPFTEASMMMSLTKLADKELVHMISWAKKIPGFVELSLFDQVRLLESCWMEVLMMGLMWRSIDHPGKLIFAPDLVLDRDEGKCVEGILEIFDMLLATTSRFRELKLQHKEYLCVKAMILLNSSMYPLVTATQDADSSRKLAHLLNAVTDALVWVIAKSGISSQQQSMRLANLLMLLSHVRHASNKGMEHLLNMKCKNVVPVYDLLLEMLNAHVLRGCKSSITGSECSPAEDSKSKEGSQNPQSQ

For this experiment, the target named is Estrogen receptor (Homo sapiens) + Estrogen receptor beta (Homo sapiens) (UniProt P03372+Q92731). In words: OT_ER_ERaERb_0480: Odyssey Thera (OT) 8-hour HEK293T Protein-Complementation Assay for Estrogen Receptor-alpha/-beta Heterodimer (AID 2283352). As to the method:
OT_ER_ERaERb_0480 is a cell-based assay that uses HEK293T, a human kidney cell line, with measurements taken at 8 hours after chemical dosing in a 384-well plate.OT_ER_ERaERb_0480 is one of one assay component(s) measured or calculated from the OT_ER_ERaERb_0480 assay. It is designed to make measurements of protein fragment complementation, a form of binding reporter, as detected with fluorescence intensity signals by Protein-fragment Complementation technology.Data from the assay component OT_ER_ERaERb_0480 was analyzed into 1 assay endpoint. This assay endpoint, OT_ER_ERaERb_0480, was analyzed in the positive analysis fitting direction relative to DMSO as the negative control and baseline of activity. Using a type of binding reporter, measures of receptor for gain-of-signal activity can be used to understand the binding at the pathway-level as they relate to the gene ESR1 and ESR2. Furthermore, this assay endpoint can be referred to as a primary readout, because the performed assay has only produced 1 assay endpoint. To generalize the intended target to other relatable targets, this assay endpoint is annotated to the nuclear receptor intended target family, where the subfamily is steroidal.
Protein-fragment complementation assay, or PCA, is a method for the identification and quantification of protein-protein interactions. In the PCA, the proteins of interest ("bait" and "prey") are each covalently linked to fragments of a third protein (e.g. DHFR, which acts as a "reporter"). Interaction between the bait and the prey proteins brings the fragments of the reporter protein in close proximity to allow them to form a functional reporter protein whose activity can be measured. […] Fluorescent signal in the basal state of the assay is very low and is primarily punctuate and cytoplasmic. Modulation of this assay is quantified as an increase in mean fluorescence intensity in the nucleus (for agonists) or in the nucleus and cytoplasm (antagonists) relative to vehicle controls, and can be quantified on a high content imaging device or a laser scanning cytometer. The latter instrument is favored for this assay because of the rapid mode of data acquisition, the ability to acquire data from the entire cell population in a well (as opposed to a fraction of the well on the high content devices) and the larger dynamic range typically achieved with this instrument. To assess sensitivity of the ER alpha/ER beta LBD assay to ligand, cells were treated with the ER agonist 17- beta-estradiol (E2) in 10-point concentration- response format for 8 hours and monitored response on a laser scanning plate cytometer (Acumen eX3; TTP Lab Tech).
Take `CCCCCCCCC(=O)O`: the outcome was inactive.

Regarding `OCCC(F)(F)C(F)(F)C(F)(F)C(F)(F)C(F)(F)C(F)(F)C(F)(F)C(F)(F)F`, the result was inactive.

Regarding `N#C[C@@H]1CC(F)(F)CN1C(=O)CNC1CC2CCC(C1)N2c1ncccn1` (some centres undefined), the result was inactive.

As to `NC(=O)N(O)[C@@H]1C=C[C@H](Oc2cccc(Oc3ccc(F)cc3)c2)C1`, the outcome was inactive.

Consider `CC(C)(C)c1cc(C(C)(C)C)c(O)c(C(C)(C)C)c1`, for which the AC50 is 50 µM (active).

Regarding `CCCOC(=O)c1ccc(O)cc1`, the AC50 was 16.7 µM (active).

On to `OC1CCC(C2CCCCC2)CC1` (centres undefined), for which the result was inactive; the concentration at half-maximal activity (AC50) was 50 µM (active) and 34.5 µM (active) and 48.7 µM (active).

For `COCC(C)OCC(C)O` (centres undefined), the outcome was inactive.

Consider `CCCCCCCC(=O)O`, for which the outcome was inactive.

Turning to `CCCCCCCCOC(=O)CCCCCCCCC(=O)OCCCCCCCC`, the outcome was inactive.

As for `CCCCCCCCCCCCCCCS(=O)(=O)Oc1ccccc1`, the result was inactive.

Take `CCCCC(CC)COC(=O)CCCCC(=O)OCc1ccccc1` (centres undefined): the result was inactive.

Consider `CC(=O)CC(C)(C)O`, for which the result was inactive.

In the case of `OCCC(F)(F)C(F)(F)C(F)(F)C(F)(F)C(F)(F)C(F)(F)F`, the outcome was inactive.

For `CC[C@H](C)[C@@H](C(=O)O)n1sc2ccccc2c1=O`, the outcome was inactive.

For `c1ccc2c(c1)Cc1ccccc1-2`, the result was inactive.

For the compound `O=C1OC2(c3ccccc31)c1cc(Br)c(O)c(Br)c1Oc1c2cc(Br)c(O)c1Br`, the AC50 is 78.2 µM (active).

Take `Oc1cccc(O)c1`: the outcome was inactive.

As for `C#C[C@]1(O)CC[C@H]2[C@@H]3CCC4=CC(=O)CC[C@@H]4[C@H]3CC[C@@]21C`, the result was inactive.

Consider `CN(C)C=O`, for which the outcome was inactive.

Turning to `CCc1nn(C2CCCCC2)c2cc(C3(C#N)CCC(C(=O)O)CC3)ccc12` (centres undefined), the outcome was inactive.

Take `CCc1ccc(CCOc2ccc(CC3SC(=O)NC3=O)cc2)nc1` (centres undefined): the outcome was inactive.

Regarding `CCCCC(CC)COC(=O)CCCCC(=O)OCC(CC)CCCC` (centres undefined), the result was inactive.

`CN1CCC[C@H]1c1cccnc1`: the outcome was inactive.

For the compound `C=C(C)C(=O)OCCC(F)(F)C(F)(F)C(F)(F)C(F)(F)C(F)(F)C(F)(F)F`, the result was inactive.

As to `COc1ccc([N+](=O)[O-])cc1N`, the result was inactive.

Regarding `CC(C)(C)CC(C)(C)c1ccc(O)c(-n2nc3ccccc3n2)c1`, the result was inactive.

Consider `O=C(O)Cc1cc(I)c(Oc2cc(I)c(O)c(I)c2)c(I)c1`, for which the outcome was inactive.

Consider `Cc1cc(CCN2CCN(c3nsc4ccccc34)CC2)cc2c1NC(=O)CC2(C)C`, for which the outcome was inactive.

Regarding `C[C@@H]1C[C@H]2[C@@H]3CCC4=CC(=O)C=C[C@]4(C)[C@@]3(F)[C@@H](O)C[C@]2(C)[C@@]1(O)C(=O)COP(=O)(O)O`, the outcome was inactive.

Regarding `CCOC(=O)CC(O)(CC(=O)OCC)C(=O)OCC`, the outcome was inactive.

Consider `Nc1cccc2c(N)cccc12`, for which the outcome was inactive.

For `O=C(O)c1ccccc1C(c1ccc(O)cc1)c1ccc(O)cc1`, the result was inactive.

The values are drawn from PubChem BioAssay (EPA / NIEHS).
